High-throughput results deposited in PubChem BioAssay by National Center for Advancing Translational Sciences (NCATS).
Only some compounds are listed: those with a hit (about 2.8% of all), similar ones and a draw of the others.
TGFb inhibitor = inhibitors of TGF-b signaling | HepG2 CAGA-GFP TGF-b/SMAD3 reporter, GFP fluorescence, 18 h; TGF-beta stimulated, 500 pg/mL final | Potency, µM (doses to about 46.1 µM), inactives show at the top dose activity, negative = inhibition, usual class: inhibitors | 410,000 tested, 1.2% active | AID 588855; further: potency means the concentration at half of the fitted maximal effect; on the % scale 0 is the no-effect control and ±100 the full control effect; nearly all actives have a fitted effect of over 65% in size
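Smad-responsive CAGA-GFP expression was quantified in HEPG2 cells exposed to compounds and 500 pg/mL final TGF-beta for 18 h at 37 degrees C; unstimulated wells defined full inhibition.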
ATXN2 expr inh = reduces ATXN2 reporter expression in HEK-293 cells; HEK-293 ATXN2-luciferase reporter, luminescence, 24 h; Potency, µM (series often up to 57 µM), for the others: at the top dose activity change, negative = inhibition, actives largely listed as inhibitors; 360,000 tested, 0.72% active; AID 1745845; further: potency means the concentration at half of the fitted maximal effect; on the % scale 0 is the no-effect control and ±100 the full control effect; nearly all actives have a fitted effect of over 55% in size
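qHTS (up to 57 uM final) was run with 24 h compound exposure of reporter cells at 37 °C. Each well was multiplexed: SteadyGlo luminescence measured ATXN2-luciferase expression after a fluorogenic Gly-Phe-AFC viability readout (25 uM final).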
Six1-Eya2 blk = blocks human Six1 binding to Eya2; Q15475+O00167; AlphaScreen GST-Six1/His-Eya2 binding, biochemical; hits give low values; activity change, % (concentration not given with the values); 360,000 tested, 0.56% active; in the data active means activity change below about -65%; inconclusive means mostly about -30% to -63%; further: on the % scale 0 is the no-effect control and ±100 the full control effect
Target sequence (O00167 whole entry, looked up): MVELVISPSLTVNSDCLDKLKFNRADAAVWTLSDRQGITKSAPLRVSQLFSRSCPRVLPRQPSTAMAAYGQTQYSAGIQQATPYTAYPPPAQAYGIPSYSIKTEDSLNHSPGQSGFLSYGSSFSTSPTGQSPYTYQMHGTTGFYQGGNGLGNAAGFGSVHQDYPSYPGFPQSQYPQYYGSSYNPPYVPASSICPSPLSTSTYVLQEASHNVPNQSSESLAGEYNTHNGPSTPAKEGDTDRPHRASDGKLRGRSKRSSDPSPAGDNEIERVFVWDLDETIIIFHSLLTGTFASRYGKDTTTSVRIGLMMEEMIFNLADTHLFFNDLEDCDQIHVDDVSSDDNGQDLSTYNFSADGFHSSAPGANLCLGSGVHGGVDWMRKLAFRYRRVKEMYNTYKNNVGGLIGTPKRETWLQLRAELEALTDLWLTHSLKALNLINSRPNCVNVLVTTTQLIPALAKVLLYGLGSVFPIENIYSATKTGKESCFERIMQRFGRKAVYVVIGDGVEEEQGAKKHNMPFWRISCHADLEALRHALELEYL
Target sequence (Q15475 whole entry, looked up): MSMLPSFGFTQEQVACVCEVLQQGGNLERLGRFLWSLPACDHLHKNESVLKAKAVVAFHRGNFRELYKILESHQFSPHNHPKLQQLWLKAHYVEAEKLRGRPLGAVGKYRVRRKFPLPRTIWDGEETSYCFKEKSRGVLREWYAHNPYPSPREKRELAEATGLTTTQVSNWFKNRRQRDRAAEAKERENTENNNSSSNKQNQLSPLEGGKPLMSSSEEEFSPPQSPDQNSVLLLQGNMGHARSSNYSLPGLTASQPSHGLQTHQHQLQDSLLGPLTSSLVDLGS
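Homogeneous AlphaScreen proximity assay pairing GST-Six1 with His-tagged Eya2 (added as 5X mix: 250 nM and 500 nM) in 50 mM Tris pH 8.0, 300 mM NaCl, 1 mM TCEP. Glutathione donor and nickel acceptor beads; 1 h, 37 °C, dark.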
S2 tox = viability counter-screen for ATXN expression inhibitors; S2 cells (HEK-293 line with an ATXN2-luciferase reporter) viability, CellTiter-Fluor protease fluorescence, 24 h; Potency, µM (top dose mostly 56.7 µM), actives largely listed as cytotoxic; 400,000 tested, 0.49% active; further: potency means the concentration at half of the fitted maximal effect; nearly all actives have a fitted effect of over 40% in size
CtBP-E1A inh = inhibitors of CtBP/E1A interaction; AlphaScreen GST-E1A/His-CtBP binding, 1536-well; hits give low values; activity change, % (no concentration beside the values); 340,000 tested, 0.49% active; in the data active means activity change below about -65%; inconclusive means mostly about -30% to -63%; further: on the % scale 0 is the no-effect control and ±100 the full control effect
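AlphaScreen with 125 nM GST-E1A and 125 nM His-CtBP (5X stocks) in Tris pH 8.0, 300 mM NaCl, BSA, Tween 20, TCEP. Compounds preincubated 2 h at 37 deg C, then glutathione donor/nickel acceptor beads added for 1 h at 37 deg C in dark.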
HepG2 tox = kills HepG2 cells in TGF-b inhibitor counter-screen. HepG2 CAGA-GFP viability, ATP luminescence, 18 h. Potency, µM (series often up to 46.1 µM), for inactives: top-dose activity change, negative = cytotoxicity, most hits filed as cytotoxic. 410,000 tested, 0.76% active. AID 588856; further: potency means the concentration at half of the fitted maximal effect
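HepG2 CAGA-GFP cells (1000/well, DMEM with 1% FBS) received compound, then TGF-beta at 500 pg/mL final, and were incubated 18 hours at 37 degrees C. Viability was read by CellTiter-Glo luminescence. Media-only wells were set as complete cell-killing and DMSO as no toxicity.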
* hit, by the source's call; i = inactive; ? = inconclusive; . = no result given. Unless noted, the call rests on the fitted dose curve; in most records, active means well fitted curve in the direction sought with a large enough effect; inconclusive means small, poorly fitted or top-dose-only effect, or another doubt; inactive means no such curve, though single readings can be large; an effect the other way counts as inactive or inconclusive.

SMILES	TGFb inhibitor	ATXN2 expr inh	Six1-Eya2 blk	S2 tox	CtBP-E1A inh	HepG2 tox
COc1cccc(CN(C(=O)COc2ccc(Cl)c(C)c2)C2CCS(=O)(=O)C2)c1 (configuration not stated)	?	.	.	.	.	-25%
C#CCN(C[C@H]1[C@H](OC(=O)NCC2CCCCC2)[C@H](OC(=O)NCC2CCCCC2)C[C@@H](C(=O)OC)[C@H]1C(=O)OC)S(=O)(=O)c1ccc(C)cc1	-1%	-9%	19	?	10	-29%
CCc1ccc(/C=C2\SC(=S)N(CCCC(=O)Nc3ccccn3)C2=O)cc1	?	4.5µM*	?	?	-11	11%
Cc1nc2ccn(Cc3cccs3)c(=O)c2cc1C(=O)N1CCN(c2ccccc2F)CC1	20µM*	.	.	.	.	-22%
Cc1cc2c(cc1C)N[C@]1(C[C@H]3CCCC(=O)N4CC[C@@H](C1)[C@@H]34)C(=Nc1ccccc1C)N2	1%	.	.	.	.	11%
Cc1ccc(OCC(=O)Nc2ccccc2C(=O)OCc2cc(=O)n3ccsc3n2)cc1C	1%	7%	.	i	.	2%
COc1cccc(NC(=S)NC(C)c2ccc(OC)c(OC)c2)c1 (configuration not stated)	-2%	-17%	3	i	0	18%
CCCCCN=Cc1c(C)[nH]n(-c2nc3ccccc3s2)c1=O	-15%	13µM*	-4	i	-3	1.4µM*
Cc1cc(C)nc(-c2cccc3c2OC(CNC(=O)C2CCOC2)C3)n1 (configuration not stated)	.	.	.	i	.	.
O=C(CN1CCN(Cc2ccccc2)CC1)Nc1ccc([N+](=O)[O-])cc1C(=O)Nc1ccccc1F	?	.	-11	?	.	-35%
CCOC(=O)C1=C[C@@H](C(C)(C)C)N(S(=O)(=O)c2ccc(C)cc2)[C@H]1c1ccc(OC)cc1	?	0%	7	i	?	-16%
Cc1ccc(C(=O)NC(=S)NNC(=O)c2ccccc2O)cc1	-10%	-38%	-88*	i	-2	-7%
Oc1ccc(/C=N/Nc2ccnc3cc(Cl)ccc23)c(O)c1O	0%	3%	8	i	3	-1%
C=CCC[C@@H](Cc1ccc(F)cc1)C(=O)OC[C@@H](Cc1c[nH]c2ccccc12)NC(=O)[C@H](CC=C)CC(=O)N[C@H](CO)Cc1ccccc1	?	?	12	25µM*	1	-80%
Cc1ccc2c(c1)c(=O)c1ccccc1n2CCCC(=O)Nc1ccc(C)c(C)c1	?	?	.	i	.	-9%
CN1OC[C@@H]2CN(Cc3ccccc3)[C@H](c3cccc(-c4ccc(C#N)cc4)c3)C[C@@H]21	10µM*	-16%	-17	i	-5	-30%
CCN(CC)CCN1CCN(c2cncc(-c3cccc(N)c3)n2)CC1	-6%	1%	1	?	-2	3%
CCOCC(=O)N1CCN(c2cccc(Cl)c2)CC1	-7%	-35%	14	?	.	-16%
COc1ccc(-c2cc(C(F)(F)F)nc(S(=O)(=O)CCC(=O)N3CCOCC3)n2)cc1	-8%	?	3	?	-5	7%
O=C(NC(=S)NNC(=O)c1ccccc1O)c1ccc([N+](=O)[O-])cc1	12%	.	-86*	i	.	-15%
Cc1cccc(-n2nnnc2S(C)(=O)=O)c1	?	?	.	11µM*	.	6.3µM*
CCc1ccc2[nH]c3nc(N/N=C/c4ccc(O)cc4O)nnc3c2c1	-13%	?	?	i	-81*	-17%
CCOc1ccccc1NC(=O)c1ccc2c(Cl)c3c(nc2c1)CCC3	-26%	31%	.	i	.	-11%
COC(=O)CCN(C(=O)C1CCN(S(=O)(=O)c2c(C)noc2/C=C/c2ccccc2F)CC1)c1ccccc1	?	.	.	.	.	-24%
